High-throughput results from PubChem BioAssay.
Pf apPOL inh: Pf-apPOL DNA polymerase inhibition. Recombinant Pf-apPOL, molecular beacon fluorescence, 1.5 h. inhibition, % at 10 µM. hit rate 0.25% among 210,000. AID 1794808
mHTT-CaM PPI inh: inhibitors of human mutant huntingtin-calmodulin interaction; AID 1671202; AlphaScreen His-mHTT/GST-CaM binding, luminescence; inhibition, % at 15 µM; hit rate 3.6% among 190,000;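 also: 0% = both proteins with DMSO and 100% = one protein alone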
* marks the source's active call; other numbers are inactive results; . = no result shown; ! = a repeat was not active. Compounds with a hit are over-represented: about 3.5% of the library has one in this group of screens. Rule as the data show it: active = inhibition above about 50%; inactive = the rest.

SMILES	Pf apPOL inh	mHTT-CaM PPI inh
Cc1cc(OCC(=O)NN)ccc1Cl	0	-5
CC(NC(=O)c1cn2c(n1)CCCC2)c1ccc(F)cc1 (stereo not drawn)	-8	10
COc1cc2c(cc1OC)C(COc1cccc(C(F)(F)F)c1)N(C(=O)C1CC1)CC2 (stereo not drawn)	-6	95*
Cc1ccc(-c2[nH]c3ccccc3c2C)cc1[N+](=O)[O-]	0	64*
Cc1ccc(-c2nccc(C3CCCN(C(=O)C(C)C)C3)n2)cc1 (stereo not drawn)	-8	7
Brc1ccc2c(c1)[C@@H]1C=CC[C@@H]1[C@H](c1ccncc1)N2	.	-4
O=C(NNC(=O)c1cccc(Cl)c1)c1cccnc1	-5	.
O=C(NC1CC1)C1CCc2sc(C(=O)N3CCCC3)cc2C1 (stereo not drawn)	-3	-4
O=C(Nc1nc2c(s1)CCCC2)c1ccc([N+](=O)[O-])o1	64*	18
Fc1ccc2c(c1)[C@@H]1C=CC[C@@H]1[C@H](c1ccccc1Cl)N2	.	-4
c1ccc(C2=NN3C(C2)c2ccccc2OC3c2cccnc2)cc1 (stereo not drawn)	-3	39
CC1(c2ccc(Br)cc2)NC(=O)CS1 (stereo not drawn)	-6	85*
O=C(Nc1ccc2c(c1)OCO2)C1CCN(C(=O)Cc2ccccc2)CC1	4	12
CC1=C/C(=C/c2ccc(-c3ccc(C)cc3)o2)C(=O)O1	-3	85*
Cc1ccc(C2=NN(S(C)(=O)=O)C(c3cc4ccc(C)cc4nc3Cl)C2)cc1 (stereo not drawn)	-6	24
CCC1CN(C(=O)Nc2cccc(C(=O)OC)c2)c2ccccc2O1 (stereo not drawn)	-5	-16
Cc1cccc(COC[C@H](Cc2ccccc2)N2CCN(C(=O)c3cccc(C)c3)CCC2=O)c1	-2	81*!
O=C(c1cccc(Br)c1)N1CCC(n2c(-c3ccoc3)nc3cccnc32)C1 (stereo not drawn)	-1	55*
O=C(Cc1ccccc1)Nc1cccc(-c2nc3ccccc3[nH]2)c1	5	0
Cc1cc(/C=C2\C(=O)NC(=O)N(c3ccccc3)C2=O)c(C)n1-c1cccc([N+](=O)[O-])c1	3	59*
COc1ccc([C@H]2C[C@@H](O)[C@H](n3cc(-c4ccc(F)cc4)nn3)CN2CC2CCCCC2)cc1	-2	15
CCc1onc(C)c1C1CCCN1Cc1cccc(Cl)c1 (stereo not drawn)	1	-68
CCOC(=O)C1CCN(C(=O)c2cncc(-c3ccccc3Cl)c2)CC1	0	6
C=CCNC(=O)COc1ccc(Br)cc1C	4	-10
Brc1ccc2c(c1)sc1cc(Br)ccc12	.	-4
SMILES	Pf apPOL inh	mHTT-CaM PPI inh
Cn1ncc(N2CCCC(C(=O)NCCCN3CCCc4ccccc43)C2)cc1=O (stereo not drawn)	-2	75*
COCCN=C1Nc2ccccc2NC12CCCN(C(=O)c1cc(OC)cc(OC)c1)C2 (stereo not drawn)	-2	0
COc1cccc2cc(C(=O)Nc3ccc4c(c3)C(=O)Nc3ccccc3O4)oc12	-6	-3
CCC(=O)Nc1cccnc1-c1ccc(C(=O)NCCCc2ccccc2)cc1	-4	8
O=[N+]([O-])c1cc([N+](=O)[O-])c2cccnc2c1Nc1ccc(O)cc1	0	75*
Fc1ccc(-c2csc(Nc3ccc(Oc4ccccc4)cc3)n2)cc1	-2	48
Cc1nnsc1C(=O)Nc1ccc(CN2CCS(=O)(=O)CC2)cc1	-3	.
Cn1cnc2ccc(-c3noc(CCc4c[nH]c5ccccc45)n3)cc21	-3	76*
Cc1ccccc1NC(NC(=O)c1cc([N+](=O)[O-])cc([N+](=O)[O-])c1)C(Cl)(Cl)Cl (stereo not drawn)	-2	53*
CCCCC(=O)NC(/C=C/c1ccccc1)c1cc([N+](=O)[O-])c2cccnc2c1O (stereo not drawn)	-3	14
O=C1CCN(Cc2ccccc2)CCN1[C@H](COc1ccccc1)Cc1ccccc1	-2	86*
Cc1cccc2c(=O)n(C3CCN(S(=O)(=O)c4ccc(F)cc4)CC3)cnc12	1	-7
CCC(Sc1ncnc2c1sc1ccccc12)C(=O)N(CC)CC (stereo not drawn)	-4	2
Cc1sc2ccn(CC(C)C)c(=O)c2c1C(=O)N1CCN(c2ccccn2)CC1	-3	10
Cc1c(C(=O)N2CCN(c3ccc(Cl)cc3[N+](=O)[O-])CC2)oc2ccccc12	8	61*
Cc1nc(C)c(-c2csc(Nc3ccc(N)cc3)n2)s1	-23	87*
CCCn1cc2c3c(cccc31)CN(C(=O)c1ccsc1)CC2	5	39
COc1ccc(C(Nc2ccccn2)c2ccc3ccc(C)nc3c2O)cc1 (stereo not drawn)	-1	72*
O=C(NC(Nc1ccc([N+](=O)[O-])cc1)C(Cl)(Cl)Cl)c1ccccc1 (stereo not drawn)	-8	44
C=CCNC(=O)C(=O)NCc1ccc2c(c1)OCO2	-2	0
O=C(Nc1ccc2c(c1)OCO2)c1ccccc1Cl	-6	-5
COc1ccc(-c2ncccc2CNC(=O)c2ccc(C#N)cc2)cc1	-21	2
CN1CCC(N2CCN(C(=O)c3cc4cn(C5CCCC5)cc4s3)CC2)CC1	-3	30
CSc1ccc(Cl)c(C(=O)Nc2c(C)n(C)n(-c3ccccc3)c2=O)c1	63*	-2
CC(=O)Nc1cc(C(=O)NCc2ccccc2C)c2ccc(C)nc2c1	5	73*
CCOc1ccccc1N1CCN(c2nccn3cncc23)CC1	-15	54*
